Screening data deposited in PubChem BioAssay by several laboratories.
Gli-Sufu antag – antagonists of Gli-Sufu signaling; Sufu-KO-LIGHT fibroblasts, Gli luciferase reporter luminescence; 0.74% of 340,000 active; inhibition, % at 5 µM; AID 588413;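 active = inhibition above about 55%, limit read from the data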
Jurkat NFkB inh – lowers PMA/ionomycin-induced NF-kB signal in Jurkat cells | PMA/ionomycin-induced NF-kB luciferase reporter, luminescence | inhibition, % at 4 µM | 0.53% of 330,000 active; in the data active = inhibition above about 50%
Beta apoptosis – beta cell apoptosis inhibition | INS-1E cytokine-induced death, ATP luminescence, 48 h; percent of positive-control rescue, neutral wells zero | protection from apoptosis, % (no concentration beside the values) | 0.8% of 300,000 active | AID 435005;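 active = Every replicate reaches about 75%, or at least half do and their mean reaches it too, limit read from the data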;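 note: higher means more ATP so stronger rescue from cytokine killing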
697 NFkB inh – inhibitors of the PMA/ionomycin-induced NF-kB reporter in 697 B cells; 697 B-cell NF-kB luciferase reporter, 16 h; inhibition, % at 4 µM; 0.33% of 330,000 active; in the data active = inhibition above about 35%
Mdm2-MdmX inh – inhibitors of human Mdm2/MdmX interaction. O15151+Q00987. SaOS-2 split-luciferase Mdm2/MdmX complementation, luminescence. inhibition, % at 8 µM. 3% of 330,000 active. AID 485346;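 active = inhibition of at least 50% at 8 µM in the primary screen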
Target sequence (O15151 whole entry, looked up): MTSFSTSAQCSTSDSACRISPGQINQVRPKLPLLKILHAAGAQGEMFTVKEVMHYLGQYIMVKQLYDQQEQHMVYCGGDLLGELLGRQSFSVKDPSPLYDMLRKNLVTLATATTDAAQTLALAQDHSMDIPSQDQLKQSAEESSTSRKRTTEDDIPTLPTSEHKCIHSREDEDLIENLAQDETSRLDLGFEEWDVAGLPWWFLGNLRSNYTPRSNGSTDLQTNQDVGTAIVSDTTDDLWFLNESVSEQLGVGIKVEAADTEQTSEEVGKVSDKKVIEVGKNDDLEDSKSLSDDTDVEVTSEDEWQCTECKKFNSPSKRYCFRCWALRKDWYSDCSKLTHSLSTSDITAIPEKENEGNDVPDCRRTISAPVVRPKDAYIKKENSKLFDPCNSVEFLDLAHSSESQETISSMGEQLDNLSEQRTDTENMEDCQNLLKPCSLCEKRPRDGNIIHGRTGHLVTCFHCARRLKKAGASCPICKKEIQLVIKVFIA
Target sequence (Q00987 whole entry, looked up): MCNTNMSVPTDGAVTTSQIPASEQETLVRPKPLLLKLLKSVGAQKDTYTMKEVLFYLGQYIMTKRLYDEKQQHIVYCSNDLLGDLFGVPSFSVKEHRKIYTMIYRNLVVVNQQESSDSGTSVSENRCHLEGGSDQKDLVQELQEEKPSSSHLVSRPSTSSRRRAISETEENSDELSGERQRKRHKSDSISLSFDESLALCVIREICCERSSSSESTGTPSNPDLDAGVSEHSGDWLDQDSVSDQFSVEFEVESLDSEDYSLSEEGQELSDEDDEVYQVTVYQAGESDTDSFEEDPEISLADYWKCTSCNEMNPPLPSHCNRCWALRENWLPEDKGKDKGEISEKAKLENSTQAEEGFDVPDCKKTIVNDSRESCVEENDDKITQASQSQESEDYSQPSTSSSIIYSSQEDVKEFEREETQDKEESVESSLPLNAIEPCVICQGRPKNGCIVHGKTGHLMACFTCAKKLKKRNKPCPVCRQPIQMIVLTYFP
Mdm2-MdmX conf – confirmation of human Mdm2/MdmX interaction inhibitors | shares compounds with Mdm2-MdmX inh | Mdm2-MdmX binding, luminescent assay | inhibition, % at 8 µM | 55% of 10,000 active; in the data active = inhibition above about 40%
Full FLuc ctr – inhibits full-length luciferase, flagging false Mdm2/MdmX hits; 77% of 6,200 active; AID 504607; inhibition, % at 8 µM; shares compounds with Mdm2-MdmX inh; SaOS-2 full-length luciferase counterscreen, luminescence;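 active = mean inhibition at 8 µM reaching about 37%, which flags the compound as non-specific, limit read from the data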;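 note: p53-null SaOS-2 cells with luciferase driven by a doxycycline-inducible promoter; compound on cells about two nights before reading with doxycycline added after day one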
A number is an active result; - = inactive; . = not tested or not shown. An excerpt weighted towards active compounds, which were near 4% of everything screened.

SMILES	Gli-Sufu antag	Jurkat NFkB inh	Beta apoptosis	697 NFkB inh	Mdm2-MdmX inh	Mdm2-MdmX conf	others
N#CCCN(C(=O)COC(=O)c1nc(Cl)ccc1Cl)c1ccccc1	-	-	-	-	-	.
O=C(N/N=C(\c1ccccc1)c1ccccn1)c1cccc([N+](=O)[O-])c1	91	-	102	-	79	66	Full FLuc ctr=-
O=C(N/N=C\c1cc2c(cc1Cl)OCO2)c1cccnc1	-	-	-	-	-	.
COc1ccc(NC(=O)C2CCOC(C)(C)C2)cc1 (centres undefined)	-	-	-	-	-	.
Cc1cccc(OCC(=O)NC(=S)Nc2ccccc2N2CCOCC2)c1C	-	-	-	-	73	-
COc1ccccc1C(=O)NNC(=S)NC(=O)c1cccs1	.	-	-	-	62.7	-
O=C(Nc1ccc(Cl)c(S(=O)(=O)N2CCCC2)c1)c1cc(=O)[nH]c2ccccc12	-	-	-	-	52	-
COc1ccccc1Cn1nc(C(=O)O)c2ccccc2c1=O	-	-	-	-	-	.
CCC(=O)NC(c1ccc(OC)cc1)c1cc(Cl)c2cccnc2c1O (centres undefined)	-	-	96	-	79	81	Full FLuc ctr=-
Cc1cc2ccccn2c1C(=O)c1cc([N+](=O)[O-])cc([N+](=O)[O-])c1	-	-	-	-	-	.
COc1cc(OC)c(S(=O)(=O)NC(C)C)cc1C(=O)O	-	-	-	-	-	.
CCOc1ccc(NC(=O)CN(C)C(=O)c2cc3c(s2)CCCCC3)cc1OCC	-	-	-	-	-	.
Cc1cc(N2CC(C(=O)Nc3nccs3)CC2=O)ccc1C(C)C (centres undefined)	-	-	-	-	-	.
CN(Cc1cccs1)S(=O)(=O)c1ccc(Cl)cc1F	-	-	-	-	-	.
Cc1cccc(NCc2ccc(N(C)C)cc2)n1	-	-	.	-	-	.
COc1ccc(N/N=C(\C=N\O)C(=O)c2ccc(OC)cc2)cc1	-	-	-	-	56	56	Full FLuc ctr=60
O=C(NCCCc1ccc(F)cc1)C1CCC(=O)N(CC2CCCCC2)C1 (centres undefined)	-	-	.	-	-	.
Cc1cccc(Nc2nc(N)nc(CCl)n2)c1	-	-	-	-	68	64	Full FLuc ctr=61
CCC/C(C#Cc1ccc(N(C)C)cc1)=C1/c2ccccc2C(=O)N1c1ccccc1	-	-	-	-	50.6	-
CCOc1ccccc1N1CCN(c2nc3ccccc3nc2C(C#N)C(=O)OC)CC1 (centres undefined)	-	-	-	-	71	-
CC1CC(C)CN(CCCNC(=O)C2CCN(c3ncnc4c3sc3cccc(F)c34)CC2)C1 (centres undefined)	.	-	-	-	55.8	-	Full FLuc ctr=64.1
CCOc1ccc(NC(=O)c2ccc(NC(=O)CSc3nc4ccccc4c(=O)[nH]3)cc2)cc1	-	-	-	-	56	-
COc1cccc(CNC(=O)C2CC(=O)N(C3CCCCC3)C2)c1 (centres undefined)	-	-	-	-	-	.
Cc1ccc(C)c(N2CCN(S(=O)(=O)c3c(C)noc3/C=C/N(C)C)CC2)c1	-	-	-	-	56	-
COc1ccc(CC(=O)Oc2ccc(C)cc2Br)cc1OC	-	-	.	-	-	.
SMILES	Gli-Sufu antag	Jurkat NFkB inh	Beta apoptosis	697 NFkB inh	Mdm2-MdmX inh	Mdm2-MdmX conf	others
COc1cnc(-c2ccccn2)nc1Oc1ccc(Cl)c2ccccc12	-	-	97	-	52	-
N#Cc1cccc(NC(=O)CSc2ccc3c4c(cccc24)C(=O)c2ccccc2-3)c1	-	.	-	.	.	.
COC(=O)c1ccc2c(c1)sc(=NC(=O)CCS(=O)(=O)c1ccccc1)n2C	-	-	.	-	51	44	Full FLuc ctr=77
O=C(c1cccc(S(=O)(=O)N2CCc3ccccc32)c1)N1CCc2ccccc2C1	-	-	-	-	-	.
COc1ccc(-c2nc3ccccn3c2NC2CCCCC2)cc1SC1CCCCC1	-	-	.	-	70	-
CCC1CCc2sc(C(=O)NCC(c3ccccc3OC)N3CCCC3)cc2C1 (centres undefined)	-	-	-	-	75.1	-
COc1cc2c(cc1NC(=O)CN(C)Cc1ccc(OC)c(OC)c1)oc1ccccc12	-	-	-	-	51	59	Full FLuc ctr=58
CCN(CC)CCNC(=O)c1[nH]c2ccc(OCc3ccccc3)cc2c1C	-	-	-	-	61	-	Full FLuc ctr=69
CCCCCCN(C(=O)CCl)c1ccccc1	-	-	-	-	97.9	91.5	Full FLuc ctr=-
CC(=O)c1cccc(N/C=C\C(=O)c2ccc(C)cc2)c1	-	.	-	.	.	.
Cc1nn(CC(=O)NCc2cccnc2)c(C)c1[N+](=O)[O-]	-	-	-	-	-	.
CN1C2CCC1/C(=C\c1ccccc1)C(=O)/C2=C\c1ccccc1	-	-	-	-	95	57	Full FLuc ctr=-
COc1ccc(CN(C(=O)c2ccco2)c2ccc(C)c(C)c2)cc1	-	-	-	-	57.7	56.8	Full FLuc ctr=59.5
O=C(c1ccccc1)c1nn(-c2ccccc2)c(=O)cc1C(F)(F)F	-	-	.	-	-	.
COc1cc(N(C(=O)Cc2cccs2)C(C(=O)NC2CCCCC2)c2ccc(C)cc2)ccc1-n1cnnn1 (centres undefined)	-	-	-	-	84.4	-
CC[C@]12c3[nH]c4ccccc4c3CCN1C(=O)C(CC(=O)NCCCn1ccnc1)C[C@@H]2C(=O)N1CCN(C(=O)c2ccco2)CC1 (some centres undefined)	-	-	-	-	-	.
O=C(NCC1CCCO1)c1c(O)c2cccc3c2n(c1=O)CCC3 (centres undefined)	-	-	-	-	84	58	Full FLuc ctr=46
Cc1ccc(Nc2nc(N)nc(CSc3nnc(-c4ccncc4)o3)n2)cc1	-	-	-	-	67	-
COCCn1c(-c2ccc(NC(C)=O)cc2)nc2c1c(=O)[nH]c(=O)n2CC(C)C	-	-	-	-	-	.
O=C(CC(Nc1cccc(Cl)c1Cl)C(=O)O)c1ccccc1 (centres undefined)	-	-	-	-	-	.
COc1cc(C2NC(=O)NC(c3ccccc3)=C2C(C)=O)c(Br)c(Br)c1O (centres undefined)	-	-	.	-	-	.
O=C(/C=C/c1cn(-c2ccccc2)nc1-c1ccccc1)Nc1ccc(C(=O)O)cc1	-	-	-	-	-	.
